# “And” between values parts separate entries of the source, which are not always exact repeats. Equal entries are not always repeated. In all, about 230,000 compounds went through this assay and about 1,500 (0.65%) were called active. Inconclusive results (about 3%) are left out. Calls follow the shape of the dose curve; as a rule, active = well fitted inhibition curve with a large enough effect; inconclusive = small, poorly fitted or top-dose-only effect; inactive = no such curve, though single readings can be large or run the other way. For the sample, actives were picked, then their nearest neighbours and some compounds at random. The source holds several records for some structures; these can differ, active in one and inactive in another.
# Target: Lethal(3)malignant brain tumor-like protein 1 (Homo sapiens) (UniProt Q9Y468)
# Sequence (Q9Y468 whole entry, looked up): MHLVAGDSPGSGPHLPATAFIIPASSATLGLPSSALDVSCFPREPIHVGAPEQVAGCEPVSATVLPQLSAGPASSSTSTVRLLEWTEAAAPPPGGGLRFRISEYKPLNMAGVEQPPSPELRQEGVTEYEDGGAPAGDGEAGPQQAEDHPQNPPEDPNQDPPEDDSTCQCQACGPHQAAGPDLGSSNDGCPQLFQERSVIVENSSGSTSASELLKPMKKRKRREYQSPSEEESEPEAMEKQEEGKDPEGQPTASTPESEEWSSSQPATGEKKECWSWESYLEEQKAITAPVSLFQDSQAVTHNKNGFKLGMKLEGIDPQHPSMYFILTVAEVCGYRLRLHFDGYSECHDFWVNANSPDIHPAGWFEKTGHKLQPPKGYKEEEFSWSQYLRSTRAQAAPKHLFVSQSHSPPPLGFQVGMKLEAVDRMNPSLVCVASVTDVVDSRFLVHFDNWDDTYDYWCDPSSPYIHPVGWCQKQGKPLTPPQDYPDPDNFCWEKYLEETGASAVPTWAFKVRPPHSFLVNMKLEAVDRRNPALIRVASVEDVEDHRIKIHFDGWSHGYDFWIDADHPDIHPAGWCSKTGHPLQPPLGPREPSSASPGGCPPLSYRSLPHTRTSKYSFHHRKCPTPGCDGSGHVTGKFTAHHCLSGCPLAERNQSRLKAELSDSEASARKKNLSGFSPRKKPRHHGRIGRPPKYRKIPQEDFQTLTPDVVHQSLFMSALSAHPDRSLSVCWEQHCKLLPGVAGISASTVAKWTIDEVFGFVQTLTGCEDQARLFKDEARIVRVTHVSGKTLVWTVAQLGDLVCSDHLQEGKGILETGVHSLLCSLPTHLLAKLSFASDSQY
# Experiment: qHTS Assay for the Inhibitors of L3MBTL1; also: nearly all actives have a fitted effect of over 60% in size
# Conditions: AlphaScreen L3MBTL1–H3K9me1 peptide binding; series mostly up to 57.1 µM; activity, negative = inhibition: at the top concentration
# Text: The histone code is comprised of many post-translational modifications that occur mainly in histone tail peptides. The identity and location of these marks are read by a variety of histone binding proteins that are emerging as important regulators of cellular differentiation and development and are increasingly being implicated in numerous disease states. Small molecule probes that disrupt the interaction between histone binding proteins and chromatin would enable a systematic chemical biology study of proteins that read the histone code and could potentially reveal new targets for drug discovery. However, no such small molecules are known. This dearth of quality molecular probes can largely be attributed to the novelty of the target class and the lack of screening assays. This proposal details the development of the first high-throughput screening assay for the discovery of inhibitors of methyl-lysine binding proteins and how it can be be used to initiate a full-scale discovery effort for antagonists of histone binding proteins. Specifically, this work focuses on an AlphaScreen(tm)-based HTS assay for Malignant Brain Tumor (MBT) domain-containing proteins, which bind to the lower methylation states of lysine residues present in histone tail peptides.
# To each well, 2 uL of L3MBTL1 protein (final 50 nM) and 1 uL biotinylated histone peptide monomethylated at Lys9 [b-AHA-H3(1-15)K9me1] (final 75 nM) was added using a nanoliter dispenser. Formation of a protein-peptide complex proceeded at room temperature for 30 min. A Kalypsys pin-tool was employed to transfer 23 nL of library compound solution in DMSO to each well. Cefsulodin, found in a pilot screen of the LOPAC library to be a weak inhibitor of L3MBTL1 binding, was used as an intraplate control with a 16-point titration in duplicate. Following a 30 min incubation of the protein-peptide complex with compounds at room temperature, a mixture of 40 ug/mL each streptavidin-coated donor and nickel chelate acceptor AlphaScreen beads (final 10 ug/mL) was added in a 1 uL dispense for a final volume of 4 uL. Plates were incubated, protected from the light for 30 min at room temperature. Microplates were then be read on an EnVision multilabel plate reader using the 1,536 plate HTS AlphaScreen aperture (excitation time 80 ms, measurement time 240 ms).
# % is scaled to controls: 0 for no effect and ±100 for the full control effect; potency is read from the fitted curve at half-maximal effect.
SMILES,Potency,"activity, negative = inhibition"
O=C1N/C(=C/c2cccn2-c2ccccc2)C(=O)N1c1cccc(Cl)c1,–,6.45% (inactive)
Cc1ccccc1NC(=O)CN1C(=O)N/C(=C\c2cccn2-c2cccc(C(=O)O)c2)C1=O,3.55 µM (active),–
CC(=O)N1c2ccc(S(=O)(=O)N3CCCC(C(=O)Nc4ccc(C)cc4C)C3)cc2CC1C (stereo not given),–,-1.87% (inactive)
COc1ccc(CCNC(=O)COC(=O)c2cnc(Cl)c(Cl)c2)cc1,–,-1.86% (inactive)
Oc1c(C(c2ccccn2)N2CCOCC2)ccc2cccnc12 (stereo not given),8.91 µM (active),–
COc1cc(CN2CCC(C(N)=O)CC2)ccc1OCc1ccccc1,–,9.88% (inactive)
O=C1N/C(=C/c2cccs2)C(=O)N1Cc1ccc(F)cc1,–,7.41% (inactive)
C=CCOc1cccc(C2NC(=O)c3ccccc3O2)c1 (stereo not given),–,0.914% (inactive)
Oc1ccc2ccccc2c1N=Nc1nccs1,3.98 µM (active),–
FC(F)(F)c1nc2ccccc2nc1N/N=C/c1ccc(Cl)cc1,–,-3.16% (inactive)
CCCCOC(=O)Nc1nccs1,8.91 µM (active),–
CCOc1ccccc1OCC(=O)Nc1ccccc1C(=O)NC1CC1,–,-6.53% (inactive)
CN(C)C(=O)CCc1ccc2c3c([nH]c2c1)[C@]1(C)[C@@H](C(=O)N2CCCCC2)C[C@H](CC(=O)NCCC2=CCCCC2)C(=O)N1CC3,–,-2.71% (inactive)
c1ccc(NCc2cccc3ccccc23)nc1,–,25.5% (inactive)
O=c1ccc2c(-c3ccccc3S(=O)(=O)O)c3ccc(O)c(O)c3oc-2c1O,0.251 µM (active),–
COC(=O)c1ccc2ccccc2c1OC1OC(CO)C(O)C(O)C1NC(C)=O (stereo not given),–,4.66% (inactive)
CCOC(=O)c1sc2nc(C)[nH]c(=O)c2c1C,–,3.08% (inactive)
Cc1ccccc1Nc1nc(N)nc(CSc2ccccc2)n1,–,-6.78% (inactive)
Cc1cccc(N=C2NC(=O)/C(=C/c3cn(C)c4ccccc34)S2)c1,–,-12.5% (inactive)
O=C(COC(=O)c1ccco1)Nc1ccc(Cl)cn1,–,-4.51% (inactive)
CC1CCCN(C(=O)c2cc(-c3ccco3)nc3ccccc23)C1 (stereo not given),–,-0.376% (inactive)
O=C(COC(=O)C1CCCO1)Nc1nc(-c2ccc(F)cc2)cs1 (stereo not given),–,5.76% (inactive)

SMILES,Potency,"activity, negative = inhibition"
CCOc1ccc(S(=O)(=O)Nc2cccc(C(=O)NCC3(N4CCCCC4)CCCCC3)c2)cc1,–,-7.83% (inactive)
COc1ccc(S(=O)(=O)N2CCOC23CCN(S(=O)(=O)c2ccc([N+](=O)[O-])cc2)CC3)cc1,–,-11% (inactive)
Oc1ccc2ccccc2c1C=Nc1ccccc1,–,-9% (inactive)
Cc1ccc(N=C2NC(=O)/C(=C/C=C/c3ccco3)S2)cc1C,22.4 µM (active),–
Cc1nn(Cc2ccccc2)c(C)c1C(=O)N1CCN(CC(=O)Nc2ccccc2Cl)CC1,–,4.62% (inactive)
Cc1ccc(NC(=O)C(c2ccccc2)N2CCN(C(=O)c3ccco3)CC2)cc1 (stereo not given),–,-8.06% (inactive)
CCCCCC(=O)N1CCN(S(=O)(=O)c2ccc3c(c2)OCCCO3)CC1,–,4.12% (inactive)
Cc1ccc2nc(-c3ccccc3)cc(C(=O)O)c2c1,–,-3.25% (inactive)
O=C(NNS(=O)(=O)c1ccc(F)cc1)c1ccc([N+](=O)[O-])cc1Cl,–,1.2% (inactive)
Cc1ccnc(SCC(=O)Nc2cccc(S(=O)(=O)N3CCOCC3)c2)n1,–,-1.74% (inactive)
Oc1ccc(N=Nc2nccs2)c(O)c1,25.1 µM (active),–
COc1ccccc1C(CNC(=O)c1cccc(NS(=O)(=O)c2ccc(Br)cc2)c1)N(C)C (stereo not given),–,5.64% (inactive)
CCN(CC)S(=O)(=O)c1ccc(N2CCOCC2)c(NC(=O)C(C)Oc2ccc(F)cc2)c1 (stereo not given),–,-4.04% (inactive)
Cc1ccc2c(c1)C1CN(C)CCC1N2S(=O)(=O)c1cccc(F)c1 (stereo not given),–,-0.876% (inactive)
Clc1cccc(CN2COc3c(cc(Cl)c4cccnc34)C2)c1,–,-15.3% (inactive)
Oc1ccc(N=Cc2sc3ccccc3c2Cl)cc1,31.6 µM (active),–
Cc1cc(C(=O)N/N=C/c2cc([N+](=O)[O-])cc(C)c2O)n[nH]1,22.4 µM (active),–
CSC1=N/C(=C\c2ccc3c(c2)OCO3)C(=O)S1,–,-5.37% (inactive)
CN(C)c1ccc(C2N(C)C(=O)c3ccccc3N2C)cc1 (stereo not given),–,-3.44% (inactive)
CCOC(=O)c1sc2nc(CSc3ccccc3)[nH]c(=O)c2c1C,–,6.68% (inactive)
Oc1ccc(/C=N/Nc2nc(-c3ccccc3F)nc3ccccc23)c(O)c1,–,-26.6% (inactive)
CSC1=N/C(=C\C=C\c2cccs2)C(=O)S1,20 µM (active),–

SMILES,Potency,"activity, negative = inhibition"
CCOC(=O)c1ccccc1NS(=O)(=O)c1c(C)nc2sccn2c1=O,–,1.45% (inactive)
CCCCn1c(N)c(N(CC(C)C)C(=O)CN(C)S(=O)(=O)c2ccc(F)cc2)c(=O)[nH]c1=O,–,5.09% (inactive)
CC(OC(=O)c1ccc(S(=O)(=O)N2CCOCC2)cc1)c1ccccc1 (stereo not given),–,11.6% (inactive)
O=C(CSc1nc2ccccc2c(=O)n1-c1ccccc1F)N1CCOCC1,–,2.61% (inactive)
COc1ccc(/C=N/Nc2nc3ccccc3c(=O)[nH]2)cc1,–,4.78% (inactive)
CN(CC(=O)NC1CCN(Cc2ccccc2)CC1)S(=O)(=O)c1ccc(Cl)s1,–,-0.592% (inactive)
CC(C)Oc1ccc(S(=O)(=O)N2CCOCC2)cc1NC(=O)C1CCCC1,–,-1.04% (inactive)
CCOc1ccc(-n2c(O)c(/C=N/Nc3nnc(C)c(=O)[nH]3)c3ccccc3c2=O)cc1,–,-28% (inactive)
Cc1sc2ncnc(N3CCC(C(=O)NNC(=O)c4ccc(F)cc4)CC3)c2c1C,–,4.79% (inactive)
Cc1occc1C(=O)Nc1cccc(S(=O)(=O)N2CCOCC2)c1,–,-5.85% (inactive)
O=C(N/N=C/C=C/c1ccco1)c1cccs1,31.6 µM (active),–
Cc1cc(C)cc(NS(=O)(=O)Cc2ccccc2)c1,–,0.725% (inactive)
CN(C)c1ccc(-n2cccc2/C=C2/SC(=Nc3ccc(F)cc3)NC2=O)cc1,–,-2.95% (inactive)
CCN(CC(=O)NCc1ccc(F)cc1)S(=O)(=O)c1ccc(Cl)s1,–,11.7% (inactive)
COc1ccccc1Nc1nc(N)nc(CSC(=S)N2CCOCC2)n1,–,-0.65% (inactive)
CCN(CC(=O)Nc1ccccc1C(F)(F)F)C(=O)C1CCN(C(=O)Nc2ccccc2)CC1,–,-3.3% (inactive)
CC(Sc1ccccc1F)C(=O)Nc1cccc(S(=O)(=O)N2CCOCC2)c1 (stereo not given),–,4.02% (inactive)
O=C(COC(=O)c1ccc(F)cc1F)Nc1ncccn1,20 µM (active),–
Cc1ccccc1NC(=O)CSC(=O)c1ccccc1,–,-7.88% (inactive)
Oc1c(CN2CCCC2)cc(COCc2ccccc2)c2cccnc12,inactive and 28.2 µM (active),–
COc1ccc(-c2noc(CCC(=O)N3CCN(c4cccc(C)c4)CC3)n2)cc1,–,-5.84% (inactive)

# Reference: PubChem BioAssay AID485360 (National Center for Advancing Translational Sciences (NCATS), 2010)
